In PubChem BioAssay (Tox21) one finds Potency and activity change, negative = inhibition data, which are given here for 38 molecules.

Records with an inconclusive call do not appear. Where a call stands in place of a potency, no number is given. Unmarked numbers belong to inactive results. Calls of active or inactive are those of the source. Unless noted, calls come from the whole dose curve.

Beta-2 adrenergic receptor (Homo sapiens), sequence (P07550 whole entry, looked up): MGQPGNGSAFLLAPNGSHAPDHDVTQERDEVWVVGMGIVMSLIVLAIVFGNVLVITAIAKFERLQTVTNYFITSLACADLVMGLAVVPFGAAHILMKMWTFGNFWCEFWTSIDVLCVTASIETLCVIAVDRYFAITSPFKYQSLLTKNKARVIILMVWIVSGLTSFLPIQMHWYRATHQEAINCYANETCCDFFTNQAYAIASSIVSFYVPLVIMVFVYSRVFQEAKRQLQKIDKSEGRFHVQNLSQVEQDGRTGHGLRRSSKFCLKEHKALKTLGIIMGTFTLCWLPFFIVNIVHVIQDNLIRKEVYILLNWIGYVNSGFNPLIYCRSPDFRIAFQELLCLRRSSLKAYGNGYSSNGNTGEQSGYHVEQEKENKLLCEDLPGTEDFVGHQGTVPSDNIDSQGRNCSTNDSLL

Test system in one assay: not listed separately
As to the kind of experiment: cAMP Responsive Elements (CRE) small molecule antagonists, cell-based qHTS assay (AID 1963591; active = well fitted inhibition curve with a large enough effect in the signal ratio in the repeat runs, not every such curve was filed as active; the % refers to the signal ratio; note: potency is the fitted concentration of half-maximal effect). Particulars: CRE-bla HEK293T, beta-lactamase FRET ratio; series mostly up to 92.4 µM. Put shortly: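 First, CRE-bla HEK293T cells settled 18 h at 37 C. Next, compound and 0.25 uM final NKH477 were applied for 3 h. Last, LiveBLAzer B/G substrate was loaded for 2 h at room temperature.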
In the case of `C=Cc1c(C)c2cc3[nH]c(cc4nc(cc5nc(cc1[nH]2)C(C)=C5CCC(=O)O)C(CCC(=O)O)=C4C)c(C)c3C=C`, the Potency result was “inactive”.
Still for that read-out and setting: to `CCN1/C(=C/C=C/c2sc3ccccc3[n+]2CC)Sc2ccccc21` belongs 11.6 µM (active).
On the same count and under the same terms, to `c1cnc(N2CCN(Cc3ccc4c(c3)OCO4)CC2)nc1` belongs “inactive”.
Still for that read-out and setting: to `C=C[Si]1(C)O[Si](C)(C=C)O[Si](C)(C=C)O[Si](C)(C=C)O1` (stereo not given) belongs “inactive”; to `CCCNC(C)(C)COC(=O)c1ccccc1`, “inactive”.
Regarding `CCCCCCCCCCl`, the Potency entry is “inactive”.
On the same count and under the same terms, in the case of `CCCCCC(C)OC(=O)COc1ccc(Cl)c2cccnc12` (stereo not given) it was “inactive”.
The same measure, in the same setting: to `O=C(N[C@H](CO)[C@H](O)c1ccc([N+](=O)[O-])cc1)C(Cl)Cl` belongs “inactive”; to `CC(=O)Nc1ccc(/C=N/NC(N)=S)cc1`, “inactive”.
Same read-out and setting: to `C=O` belongs “inactive”; to `CC(C)(C)C1=CC(=O)C=C(C(C)(C)C)C1=O`, “inactive”.
As to `CC/C=C\CCCCCCCCCCOC(C)=O`, the Potency result is “inactive”.
The same measure, in the same setting: to `Oc1ccc(C2(c3ccc(O)cc3)CC3CC2C2CCCC32)cc1` (stereo not given) belongs 65.9 µM (active).
On to `O=c1[nH]c(=O)n([C@H]2C[C@H](O)[C@@H](CO)O2)cc1C(F)(F)F`, for which the Potency result is “inactive”.
The same measure, in the same setting: to `Cc1ccc(Br)cc1` belongs “inactive”.
In the case of `CC1CCC(CO)CC1` (stereo not given), the Potency entry was “inactive”.
On to `C=Cc1ccc(OC(C)=O)cc1`, for which the Potency entry was “inactive”.
In the case of `Nc1ccc(/C=C/c2ccc(N)cc2S(=O)(=O)O)c(S(=O)(=O)O)c1`, the activity change, negative = inhibition was -10.6% [at 0.349 µM].
Consider `Cc1cccc(N(C)C(=S)Oc2ccc3c(c2)C2CCC3C2)c1` (stereo not given), for which the Potency result is “inactive”.
For `Cc1c(N)cccc1N`, the Potency entry is “inactive”.
Regarding `CCC(CC)CO`, the Potency result is “inactive”.
The same measure, in the same setting: in the case of `Cc1c(N)c(=O)n(-c2ccccc2)n1C` it was “inactive”; in that of `O=C(NN1CCCC1)NS(=O)(=O)c1ccc(Cl)cc1`, “inactive”; in that of `C=C[Si](OC(C)=O)(OC(C)=O)OC(C)=O`, “inactive”.
On the same count and under the same terms, to `CSc1ccc(Oc2ccc(S(N)(=O)=O)cc2CN(C)C)cc1C` belongs “inactive”; to `Cc1ccccc1S`, “inactive”.
Take `Cc1ccc(O)c2ncccc12`: the Potency is 13.3 µM (active).
Same read-out and setting: in the case of `COC(OC)(C(=O)c1ccccc1)c1ccccc1` it was “inactive”.
`Cc1c(Nc2ncccc2C(=O)O)cccc1C(F)(F)F`: the Potency result was “inactive”.
On to `CCCCCCCCS(=O)(=O)O`, for which the Potency entry was “inactive”.

The target in another assay is Beta-2 adrenergic receptor (Homo sapiens) (UniProt P07550). As to the kind of experiment: Adrenergic beta2 receptor (ADRB2) small molecule antagonists, cell-based qHTS assay (AID 1963592). Note: nearly all actives have a fitted effect of over 50% in size. Note: potency is the fitted concentration of half-maximal effect. To be noted: CHO-ADRB2 cells, isoproterenol-stimulated cAMP HTRF ratio, 0.5 h; series mostly up to 92.4 µM. An outline of the steps:
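Assay format: CHO-ADRB2 cells, 18-20hr seeding at 37C/5% CO2, then compound plus 1nM isoproterenol agonist mix for 0.5hr RT. Homogeneous time-resolved fluorescence cAMP detection after 1hr, expressed as 665/615 nm ratio.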
A general note: qHTS replaces the single test concentration by a dilution series.
As to `C=Cc1c(C)c2cc3[nH]c(cc4nc(cc5nc(cc1[nH]2)C(C)=C5CCC(=O)O)C(CCC(=O)O)=C4C)c(C)c3C=C`, the Potency result was “inactive”.
Same read-out and setting: to `CCCCCCCOC(=O)CCC` belongs “inactive”.
The same measure, in the same setting: in the case of `CCCCCCCCC(=O)OCC(C)OC(=O)CCCCCCCC` (stereo not given) it was “inactive”; in that of `CCN1/C(=C/C=C/c2sc3ccccc3[n+]2CC)Sc2ccccc21`, 5.8 µM (active); in that of `c1cnc(N2CCN(Cc3ccc4c(c3)OCO4)CC2)nc1`, “inactive”.
The same measure, in the same setting: in the case of `CCN(Cc1cccnc1)C(=O)c1cccc(Cl)c1[C@]1(C)C(=O)N(Cc2ccc(OC)cc2OC)c2ccc(Cl)cc21` it was “inactive”.
`CCCCCCCCCCl`: the Potency result was “inactive”.
Turning to `O=C(N[C@H](CO)[C@H](O)c1ccc([N+](=O)[O-])cc1)C(Cl)Cl`, the Potency result was “inactive”.
As for `CC(=O)Nc1ccc(/C=N/NC(N)=S)cc1`, the Potency result was “inactive”.
As to `C=O`, the Potency result was “inactive”.
On the same count and under the same terms, in the case of `CC(C)(C)C1=CC(=O)C=C(C(C)(C)C)C1=O` it was “inactive”; in that of `C=CC(=C)CCCC(C)(C)OC(C)=O`, “inactive”.
Regarding `CC/C=C\CCCCCCCCCCOC(C)=O`, the Potency result was “inactive”.
Consider `Oc1ccc(C2(c3ccc(O)cc3)CC3CC2C2CCCC32)cc1` (stereo not given), for which the Potency result was “inactive”.
On to `O=c1[nH]c(=O)n([C@H]2C[C@H](O)[C@@H](CO)O2)cc1C(F)(F)F`, for which the Potency result was “inactive”.
Still for that read-out and setting: to `Cc1ccc(Br)cc1` belongs “inactive”; to `CC1CCC(CO)CC1` (stereo not given), “inactive”.
As for `C=Cc1ccc(OC(C)=O)cc1`, the Potency result was “inactive”.
Regarding `Nc1ccc(/C=C/c2ccc(N)cc2S(=O)(=O)O)c(S(=O)(=O)O)c1`, the activity change, negative = inhibition was -6.48% [at 0.349 µM].
For `Cc1cccc(N(C)C(=S)Oc2ccc3c(c2)C2CCC3C2)c1` (stereo not given), the Potency entry is “inactive”.
Same read-out and setting: to `CCC(CC)CO` belongs “inactive”; to `Cc1c(N)c(=O)n(-c2ccccc2)n1C`, “inactive”.
For the molecule `O=C(NN1CCCC1)NS(=O)(=O)c1ccc(Cl)cc1`, the Potency result is “inactive”.
Regarding `C=C[Si](OC(C)=O)(OC(C)=O)OC(C)=O`, the Potency result was “inactive”.
For `CSc1ccc(Oc2ccc(S(N)(=O)=O)cc2CN(C)C)cc1C`, the Potency entry is “inactive”.
With `CCc1ccc2c(c1)C(=O)c1ccccc1C2=O`, the Potency result was “inactive”.
As for `Cc1ccccc1S`, the Potency entry was “inactive”.
For the molecule `OCCOCC#CCOCCO`, the Potency entry was “inactive”.
Regarding `Cc1ccc(O)c2ncccc12`, the Potency entry was “inactive”.
Still for that read-out and setting: in the case of `COC(OC)(C(=O)c1ccccc1)c1ccccc1` it was “inactive”; in that of `Cc1c(Nc2ncccc2C(=O)O)cccc1C(F)(F)F`, “inactive”; in that of `CC1(C)[C@@H](O)CC[C@]2(C)[C@H]3C(=O)C=C4[C@@H]5C[C@@](C)(C(=O)O)CC[C@]5(C)CC[C@@]4(C)[C@]3(C)CC[C@@H]12`, “inactive”.
The same measure, in the same setting: to `CCCCCCCCS(=O)(=O)O` belongs “inactive”.

The target is the same in a further assay. The assay can be described thus: Adrenergic beta2 receptor (ADRB2) small molecule agonists, cell-based qHTS assay (AID 1963593).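 Note: CHO cells stably overexpressing human ADRB2.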 Particulars: CHO-ADRB2 cells, cAMP HTRF, 30 min; series mostly up to 92.4 µM. An outline of the steps:
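CHO cells stably over-expressing ADRB2 were plated overnight at 37C, then dosed with compounds plus a stimulation mix containing 100uM IBMX and 25uM Ro-20-1724 for 0.5hr at room temperature. cAMP was measured by HTRF competition, 1hr.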
As to `CCCCCCCOC(=O)CCC`, the Potency result was “inactive”.
Same read-out and setting: to `CCCCCC(C)OC(=O)COc1ccc(Cl)c2cccnc12` (stereo not given) belongs “inactive”; to `C=CC(=C)CCCC(C)(C)OC(C)=O`, “inactive”.
Turning to `CC/C=C\CCCCCCCCCCOC(C)=O`, the Potency entry is “inactive”.
Still for that read-out and setting: in the case of `Oc1ccc(C2(c3ccc(O)cc3)CC3CC2C2CCCC32)cc1` (stereo not given) it was “inactive”; in that of `O=c1[nH]c(=O)n([C@H]2C[C@H](O)[C@@H](CO)O2)cc1C(F)(F)F`, “inactive”.
Still for that read-out and setting: to `CC1CCC(CO)CC1` (stereo not given) belongs “inactive”; to `C=Cc1ccc(OC(C)=O)cc1`, “inactive”; to `Cc1cccc(N(C)C(=S)Oc2ccc3c(c2)C2CCC3C2)c1` (stereo not given), “inactive”.
The same measure, in the same setting: in the case of `CCC(CC)CO` it was “inactive”.
On to `Cc1c(N)c(=O)n(-c2ccccc2)n1C`, for which the Potency entry is “inactive”.
Still for that read-out and setting: in the case of `N/C(=N\N=C\c1ccc(Cl)cc1)N/N=C/c1ccc(Cl)cc1` it was “inactive”.
Still for that read-out and setting: in the case of `O=C(NN1CCCC1)NS(=O)(=O)c1ccc(Cl)cc1` it was “inactive”.
Turning to `C=C[Si](OC(C)=O)(OC(C)=O)OC(C)=O`, the Potency entry is “inactive”.
On the same count and under the same terms, to `CCc1ccc2c(c1)C(=O)c1ccccc1C2=O` belongs “inactive”; to `COC(OC)(C(=O)c1ccccc1)c1ccccc1`, “inactive”.
On the same count and under the same terms, in the case of `CC1(C)[C@@H](O)CC[C@]2(C)[C@H]3C(=O)C=C4[C@@H]5C[C@@](C)(C(=O)O)CC[C@]5(C)CC[C@@]4(C)[C@]3(C)CC[C@@H]12` it was “inactive”.
